Each structure is given as a SMILES string. Out of some 39,000 compounds screened, about 1,500 (3.8%) were called active. For the sample, actives were picked, then their nearest neighbours and some compounds at random.

This assay deals with HSkMC (human skeletal muscle cells). As to the kind of experiment: cytotoxicity call (relative viability < 0.9). The settings on record: 10 µM.
With `CCC(=O)Nc1ccc2c(c1)OC[C@H](C)N(C(=O)CN1CCOCC1)C[C@@H](C)[C@@H](OC)CN(C)C2=O`, the cytotoxicity call was “inactive”.
For the compound `C[C@@H]1O[C@@H](O[C@H]2[C@H](O[C@H]3[C@H](O)[C@@H](O[C@@H]4O[C@H](CO)[C@@H](O[C@@H]5O[C@H](CO)[C@H](O)[C@H]5O)[C@H](O)[C@H]4O)[C@H](O[C@H]4CC[C@]5(C)[C@H]6CC[C@]78OC[C@@]9(CCC(C)(C)C[C@@H]97)[C@H](O)C[C@@]8(C)[C@]6(C)CC[C@H]5C4(C)C)O[C@@H]3C(=O)O)O[C@H](CO)[C@H](O)[C@@H]2O)[C@H](O)[C@H](O)[C@H]1O`, the cytotoxicity call was “inactive”.
Take `CC/C(=C\C(=O)O)c1ccccc1`: the cytotoxicity call is “inactive”.
Consider `COc1ccc(NC(=O)Nc2ccc3c(c2)C(=O)N([C@@H](C)CO)C[C@H](C)[C@H](CN(C)Cc2ccc4c(c2)OCO4)OCCCC[C@H](C)O3)cc1`, for which the cytotoxicity call is “active”.
As for `Cc1noc(C)c1NC(=O)Nc1ccc2c(c1)C(=O)N([C@@H](C)CO)C[C@@H](C)[C@H](CN(C)Cc1ccc(C(F)(F)F)cc1)O2`, the entry is “inactive”; as for `COc1ccc(N(C(=O)CSc2ncccn2)[C@@H](C(=O)NCCc2ccccc2)c2cccs2)cc1Cl`, “inactive”; as for `COc1ccc(S(=O)(=O)Nc2ccc3c(c2)C(=O)N([C@@H](C)CO)C[C@@H](C)[C@@H](CN(C)C(=O)Nc2ccc(C(F)(F)F)cc2)OCCCC[C@@H](C)O3)cc1`, “inactive”.
As to `C[C@H](CO)N1C[C@H](C)[C@H](CN(C)Cc2ccc(C(F)(F)F)cc2)Oc2ccc(NC(=O)C3CCCCC3)cc2C1=O`, the cytotoxicity call was “inactive”.
For `COc1ccc(NC(=O)Nc2ccc3c(c2)C(=O)N([C@H](C)CO)C[C@H](C)[C@H](CN(C)Cc2ccc(Oc4ccccc4)cc2)O3)cc1`, the cytotoxicity call is “active”.
For the compound `CCOC(=O)c1ccc(O)cc1`, the cytotoxicity call was “inactive”.
The entry for `CCS(=O)(=O)N1C[C@]2(CCN(CC2)C(=O)NC2CCCC2)c2c(n(c3cc(ccc23)OC)C)[C@@H]1CO` is “inactive”; for `C[C@H]1CN([C@@H](C)CO)C(=O)Cc2cc(NC(=O)Nc3ccc(C(F)(F)F)cc3)ccc2O[C@@H]1CN(C)S(=O)(=O)c1ccc(Cl)cc1` it is “inactive”.
The entry for `COc1ccc(S(=O)(=O)N[C@H]2CC[C@@H](CC(=O)N3CCN(c4ccccc4)CC3)O[C@@H]2CO)cc1` is “inactive”; for `Cn1cc(N2C[C@]3(CNCCOC3)OCC2=O)cn1` it is “inactive”.
`CN(Cc1ccc(/C=C/C(=O)Nc2ccc(-c3ccccc3)cc2N)cc1)CC12CC3CC(CC(C3)C1)C2`: the cytotoxicity call is “active”.
As for `C[C@@H]1CCCCO[C@@H](CN(C)C(=O)Nc2ccc(C(F)(F)F)cc2)[C@@H](C)CN([C@H](C)CO)C(=O)c2cc(NC(=O)Nc3cccc4ccccc34)ccc2O1`, the entry is “inactive”; as for `C[C@@H]1CCCCO[C@@H](CN(C)C(=O)Nc2ccc(C(F)(F)F)cc2)[C@H](C)CN([C@@H](C)CO)C(=O)c2cc(NS(=O)(=O)c3ccc(Cl)cc3)ccc2O1`, “inactive”.
Consider `COc1ccc(NC(=O)N(C)C[C@@H]2Oc3c(NS(C)(=O)=O)cccc3C(=O)N([C@@H](C)CO)C[C@@H]2C)cc1`, for which the cytotoxicity call is “inactive”.
The entry for `COc1ccc(CN(C)C[C@@H]2Oc3ccc(NC(=O)Nc4cccc5ccccc45)cc3CC(=O)N([C@@H](C)CO)C[C@@H]2C)cc1` is “active”; for `C[C@@H]1CN([C@@H](C)CO)C(=O)c2cc(NC(=O)c3ccccc3)ccc2O[C@@H](C)CCCCO[C@H]1CN(C)CC1CCCCC1` it is “inactive”; for `C[C@@H]1CCCCO[C@H](CN(C)C(=O)NC2CCCCC2)[C@H](C)CN([C@H](C)CO)C(=O)c2cc(NC(=O)Nc3ccc(F)cc3)ccc2O1` it is “inactive”.
As to `CCN1C(=O)[C@H]2[C@H]3[C@H](O)[C@H](O)C/C(=N\OC[C@@H](O)COCc4ccco4)[C@@H]3CC[C@H]2C1=O`, the cytotoxicity call is “inactive”.
Regarding `C=CCC[C@H](Cc1ccc(F)cc1)C(=O)OC[C@@H]1CCCN1C(=O)[C@@H](CC=C)CC(=O)N(CCO)Cc1ccccc1`, the cytotoxicity call was “active”.
Take `Cc1ccc(S(=O)(=O)Nc2ccc3c(c2)C(=O)N([C@H](C)CO)C[C@@H](C)[C@@H](CN(C)Cc2ccc(Oc4ccccc4)cc2)O3)cc1`: the cytotoxicity call was “active”.
In the case of `CC(C)=CCC1=C(O)C(=O)c2ccccc2C1=O`, the cytotoxicity call was “inactive”.
The entry for `C[C@H]1CN([C@@H](C)CO)C(=O)c2c(c3ccccc3n2C)-c2ccccc2CO[C@H]1CN(C)C(=O)c1cc(Cl)cc(Cl)c1` is “inactive”; for `COc1ccc(S(=O)(=O)N(C)C[C@H]2Oc3ccc(NC(=O)CCN4CCOCC4)cc3C(=O)N([C@H](C)CO)C[C@H]2C)cc1` it is “inactive”; for `C[C@@H]1CN([C@H](C)CO)C(=O)c2cc(NC(=O)C3CCCCC3)ccc2O[C@H]1CN(C)Cc1ccc(Cl)c(Cl)c1` it is “inactive”.
The entry for `C=CCC[C@@H](Cc1ccc(F)cc1)C(=O)O[C@@H](CNC(=O)[C@H](CC=C)CC(=O)N(CCO)Cc1ccccc1)c1ccccc1` is “active”.
Take `O=C(N[C@H]1C=C[C@H](CC(=O)N2CCOCC2)O[C@H]1CO)c1ccccn1`: the cytotoxicity call was “inactive”.
The entry for `COc1ccc(NC(=O)N(C)C[C@H]2Oc3ccc(NC(=O)CCCCCC(=O)Nc4ccccc4N)cc3C(=O)N([C@@H](C)CO)C[C@@H]2C)cc1` is “inactive”; for `C[C@@H]1CCCCO[C@@H](CN(C)S(=O)(=O)c2ccc(Cl)cc2)[C@@H](C)CN([C@@H](C)CO)C(=O)c2cc(NS(=O)(=O)c3ccc(F)cc3)ccc2O1` it is “inactive”; for `COc1cc(C(=O)NCc2ccc(OCCN(C)C)cc2)cc(OC)c1OC.Cl` it is “inactive”.
As for `CO[C@@H]1CN(C)C(=O)c2ccc(NS(C)(=O)=O)cc2OC[C@@H](C)N(S(=O)(=O)CC(F)(F)F)C[C@H]1C`, the entry is “inactive”; as for `C[C@H](CO)N1C[C@H](C)[C@H](CN(C)CC2CCOCC2)Oc2cc(C#Cc3ccccc3F)ccc2S1(=O)=O`, “inactive”; as for `CCCN(C)C[C@@H]1OCCCC[C@@H](C)Oc2ccc(NC(=O)Nc3ccc(OC)cc3)cc2C(=O)N([C@H](C)CO)C[C@@H]1C`, “inactive”.
For `C[C@@H]1CCN(C(=O)[C@H](CCCNC(=N)N)NS(=O)(=O)c2cccc3c2NC[C@H](C)C3)[C@@H](C(=O)O)C1`, the cytotoxicity call is “inactive”.
For the compound `C[C@H](CO)N1C[C@H](C)[C@H](CN(C)Cc2ccc(Cl)c(Cl)c2)Oc2ccc(NC(=O)Nc3ccc(F)cc3)cc2CC1=O`, the cytotoxicity call was “active”.
As for `C[C@H](CO)N1C[C@H](C)[C@@H](CN(C)Cc2ccc(C(F)(F)F)cc2)Oc2c(NC(=O)Nc3ccc(C(F)(F)F)cc3)cccc2C1=O`, the entry is “inactive”; as for `CO[C@@H]1CN(C)C(=O)c2cc(NC(=O)CC(F)(F)F)ccc2OC[C@H](C)N(S(=O)(=O)c2cn(C)cn2)C[C@H]1C`, “inactive”.
For `Cc1noc(C)c1S(=O)(=O)Nc1ccc2c(c1)C(=O)N([C@@H](C)CO)C[C@H](C)[C@H](CN(C)C(=O)Nc1ccccc1)O2`, the cytotoxicity call is “inactive”.
Take `O=C(C[C@H]1C[C@@H]2c3cc(NC(=O)c4cccnc4)ccc3O[C@@H]2[C@H](CO)O1)NCc1cc(F)ccc1F`: the cytotoxicity call was “inactive”.
In the case of `C[C@@H]1CN([C@@H](C)CO)C(=O)c2cc(C#Cc3ccccc3F)cnc2O[C@H]1CN(C)C(=O)c1ccc2c(c1)OCO2`, the cytotoxicity call was “inactive”.
As for `C[C@H]1CN([C@@H](C)CO)C(=O)Cc2cc(NC(=O)Nc3ccc(C(F)(F)F)cc3)ccc2O[C@H]1CN(C)C(=O)Nc1ccc(C(F)(F)F)cc1`, the entry is “active”.
The entry for `COc1ccccc1C#Cc1cnc2c(c1)C(=O)N([C@H](C)CO)C[C@@H](C)[C@H](CN(C)C(=O)c1ccc3c(c1)OCO3)O2` is “inactive”.
On to `C[C@H]1CN([C@@H](C)CO)C(=O)Cc2cc(NC(=O)Nc3ccccc3)ccc2O[C@@H]1CN(C)Cc1ccc(Cl)c(Cl)c1`, for which the cytotoxicity call was “active”.
